This is a sample that favours compounds with a hit; in the whole collection about 0.42% have one here.
N370S GC – N370S glucocerebrosidase modulation, Gaucher chaperone candidate; P04062; N370S GC spleen homogenate, 4MU-glucoside fluorescence; Potency, µM (doses to about 59.4 µM), inactives show at the highest dose activity change, negative = inhibition, most hits filed as inhibitors; 0.092% of 330,000 active; AID 2101;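 also: 0% = full enzyme activity and -100% = no enzyme basal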
GAA inh – alpha-glucosidase (human) inhibition. purified human GAA, 4-MU-alpha-glucoside fluorescence. Potency, µM (series often up to 76.9 µM), inactives show at the highest dose activity change, negative = inhibition, hits mostly inhibitors. 0.005% of 200,000 active;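 also: plate controls were uninhibited enzyme wells for no effect and no-enzyme background for full effect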
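AC50 values come from Hill fits of compound titrations (up to 77 uM) against 4 nM human enzyme. Substrate 4-methylumbelliferyl-alpha-D-pyranoside at 400 uM, pH 5.0 citrate buffer, 20 min room temperature; fluorescence Ex 365/Em 440 after alkaline stop.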
GAA spleen mod – lysosomal alpha-glucosidase (human) modulation | human spleen homogenate, 4-MU-alpha-glucoside fluorescence | P10253 | Potency, µM (top dose mostly 79.9 µM), inactives show top-dose activity change, negative = inhibition, usual class: inhibitors | 0.006% of 240,000 active;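 also: 0% = enzyme with vehicle and -100% = no enzyme basal signal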
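Enzyme source: human spleen homogenate, 1 ug/well. Buffer 50 mM citric acid/K phosphate pH 5.0, 0.01% Tween-20. 4-MU-alpha-glucoside 1 mM; 37 C x 40 min; NaOH/glycine stop; fluorescence.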
GAA glycogen – GAA glycogen-cleavage inhibition or activation; P10253; AID 2100; Potency, µM (highest dose often 76.4 µM), for the others: at the top dose activity change, negative = inhibition, actives largely listed as inhibitors; recombinant GAA, glycogen substrate, Amplex Red glucose oxidase fluorescence; 0.38% of 300,000 active;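 also: 0% = full enzyme reaction and -100% = no-enzyme basal signal; the screen sought inhibitors and activators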
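Recombinant human alpha-glucosidase (4 nM final) hydrolysed bovine liver glycogen (30 ug) for 40 min at 37 C in pH 5.0 citrate/phosphate with 0.01% Tween-20. Released glucose detected by glucose oxidase/Amplex Red, Ex 573/Em 610 nm. Compounds up to 77 uM; AC50 from Hill fits.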
LMNA splice mod – LMNA splicing modulation. HeLa LMNA splicing GFP/RFP minigene ratio, 48 h. Potency, µM (highest dose often 46.1 µM), inactives show top-dose ratio change, negative = inhibition, hits mostly inhibitors. 0.01% of 200,000 active; active = well fitted inhibition curve with a large enough effect in the signal ratio, with a control signal flat, not every such curve was filed as active; inconclusive = small, poorly fitted or top-dose-only effect, or effect the other way, or a change in a side signal; the % refers to the signal ratio
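S3 HeLa stable clones carrying a lamin A-EGFP splicing minigene plus DsRed2 were seeded at 600 cells/well in Opti-MEM with 2% FBS, pin-dosed and incubated 48 h at 37°C. Acumen cytometry (488 nm) gave the GFP/RFP total-intensity ratio.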
* = called active by the depositor; u = inconclusive; x = no result given; [ ] = remark or other dose. Unless noted, calls follow the shape of the dose curve; as a rule, active = well fitted curve in the direction sought with a large enough effect; inconclusive = small, poorly fitted or top-dose-only effect, or another doubt; inactive = no such curve, though single readings can be large; an effect the other way counts as inactive or inconclusive. Unless noted, % is scaled to controls: 0 for no effect and ±100 for the full control effect; potency is read from the fitted curve at half-maximal effect.

SMILES	N370S GC	GAA inh	GAA spleen mod	GAA glycogen	LMNA splice mod
O=c1[nH]c2cc([N+](=O)[O-])c([N+](=O)[O-])cc2[nH]c1=O	8.91µM*	-10.6%	-5.8%	-6.3%	u
O=C(O)c1cc(/C=N\O)ccc1OCc1ccccc1	-16.9%	-3.8%	5.3%	1.9%	-7.9%
Cc1ccc2c(C(=O)CNc3nncs3)c(C)[nH]c2c1	-12.3%	1.7%	1.8%	28µM*	x
OC1CCN(C(=S)Nc2ccc(Nc3ccccc3)cc2)CC1	-1.4%	8.4%	5.2%	3.98µM*	u
CCNc1ccc(S(=O)(=O)N(C)C)cc1NCC(=O)Nc1ccccc1F	10µM*	u	-1.2%	u	-8.7%
CN1[C@@H]2CC(OC(=O)[C@H](CO)c3ccccc3)C[C@@H]1[C@H]1O[C@H]12 (some centres undefined)	-3.4%	x	-8.2%	x	x
COc1ccc2c(c1)O[C@@H](c1cccc(C(F)(F)F)c1)[C@H](OC(=O)NCc1ccco1)C2=O	-6.6%	x	-4.1%	x	x
Cc1ccccc1NS(=O)(=O)c1ccc(C(=O)N2CCCC2)cc1	2.1%	x	x	x	x
Oc1ccc(-c2nc3ccccn3c2NCc2ccco2)cc1	u	1.8%	2.5%	14µM*	u
O=C(Nc1cccc(C(F)(F)F)c1)Nc1cc(Cl)ccc1C(=O)O	0.3%	x	-0.6%	x	x
COc1cc(OC)cc(-c2nnc3n2N=C(c2ccc(OC)cc2OC)CS3)c1	-0.3%	x	1.5%	x	x
CC1(C)CC(=O)C=C(NNC(=O)c2ccccc2O)C1	8.5%	-11.1%	1.6%	44.7µM*	4.3%
O=c1[nH]c2cc([N+](=O)[O-])cc([N+](=O)[O-])c2[nH]c1=O	-6.9%	x	-3.9%	x	x
CC[C@@H](C(=O)[C@@H](C)[C@@H](O)[C@H](C)CCc1ccc(C)c(O)c1C(=O)O)C1O[C@](CC)(C2CC[C@](O)(CC)[C@H](C)O2)C[C@@H]1C (some centres undefined)	0.4%	x	8.1%	x	x
O=C(COc1ccc(Cl)cc1)Nc1ccc2nc(SCC(=O)N3CCOCC3)sc2c1	x	x	x	5.0%[76.3 µM]	-13.0%[46 µM]
COc1ccc(NCCNc2ccc(OC)cc2)cc1	5.4%	0.7%	-9.2%	7.88µM*	4.1%
CCOC(=O)Cc1csc(NC(=O)NC2(C(F)(F)F)Oc3cc(Cl)c(Cl)cc3O2)n1	4.9%	-0.5%	1.3%	8.84µM*	10.4%
CCOC(=O)Cc1csc(NC(=O)NC2(C(F)(F)F)Oc3ccccc3O2)n1	-8.3%	-8.8%	-5.1%	17.6µM*	-4.7%
CCc1c(C)c(C#N)c2nc3ccccc3n2c1Nc1cccc(C(F)(F)F)c1	x	x	x	-13.2%[76.3 µM]	x
CCOC(=O)Nc1sc(=S)n(C)c1C	12.5%	2.5%	8.0%	7.88µM*	-1.8%
CCC(C)CC(C)CC(C)C(=O)/C=C(/O)C(C)CC(C)C/C=C/C(C)C(O)C(C)C(O)CC1CCC(C)(C)O1 (centres undefined)	-2.1%	x	-0.4%	x	x
Cc1cc2c(s1)c1c(C)nn(Cc3ccccc3F)c(=O)c1n2C	5.4%	x	x	x	x
Cc1ccc([N+](=O)[O-])cc1-c1[nH]c(-c2ccc(O)c(O)c2)nc1-c1ccccc1	u	-14.1%	0.8%	14.1µM*	u
Cc1c(C(=O)NCc2ccc(Cl)cc2)sc2nc3n(c(=O)c12)CCCCC3	x	x	x	-7.9%[76.3 µM]	u
Cc1c(NS(=O)(=O)c2ccccc2)cc(C(C)C)c(O)c1S(=O)(=O)c1ccc(Cl)cc1	x	x	x	11.2µM*	x
SMILES	N370S GC	GAA inh	GAA spleen mod	GAA glycogen	LMNA splice mod
C/C(=C\C(=O)c1cccnc1)Nc1ccc(O)cc1	-26.5%	-10.6%	-12.3%	14µM*	18.2%
C=CCOC[C@@H]1CN2[C@H](c3ccc(Br)cc3)[C@@H](C)CC[C@H]2C(=O)O1	2.2%	x	-2.6%	x	x
O=C(O)C1OC(Oc2cc3oc(-c4ccccc4)cc(=O)c3c(O)c2O)C(O)C(O)C1O (centres undefined)	22.1%	2.4%[15.4 µM]	-4.4%	6.31µM*	u
C(=N\N1CCN(C2c3ccccc3-c3ccccc32)CC1)/c1ccncc1	-11.9%	2.5%	-5.1%	-9.5%	-3.2%
COc1ccc(Br)cc1CNc1ccc(N2CCOCC2)cc1	-6.8%	x	x	22.4µM*	x
COc1ccc(CNc2nc(-c3ccccc3CN(C)C)nc3ccccc23)c(OC)c1	-7.2%	x	1.1%	x	u
NC(N)=N/N=C/c1ccccc1	3.0%	-2.9%	-1.3%	7.1%	-2.6%
Oc1ccc(/C=N/NC(=S)Nc2cccnc2)cc1	-22.1%	x	1.3%	-23.4%	x
N#C/C(=C\c1ccc(O)c(O)c1)C(=O)N1CCCC1	-27.0%	-2.9%	-21.4%	2.82µM*	u
Cc1sc2ncnc(Nc3ccc(O)cc3)c2c1C	11.2µM*	-4.4%[15.4 µM]	3.4%	u	x
Oc1ccc(Nc2nc(-c3cccnc3)cs2)cc1	6.6%	x	x	17.8µM*	x
COc1ccc(C2=Nn3c(nnc3-c3ccccc3OC)SC2)c(OC)c1	-1.1%	x	4.3%	x	x
Cc1ccc(NC(=O)CCCc2nnc3n(C)c(=O)c4sccc4n23)cc1C	x	x	x	-4.1%[76.3 µM]	x
CC(=O)OCOC(=O)CNc1ccccc1OCCOc1ccccc1NCC(=O)OCOC(C)=O	-0.2%	x	-0.8%	x	x
COc1ccc(C2=Nc3ccccc3OC2)cc1	21.3%	0.4%	1.6%	25.1µM*	u
CCN1CCCc2cc(CN(CCN3CCOCC3)C(=S)Nc3cccc(C)c3)ccc21	-24.3%	-3.8%	-3.0%	u	-13.8%[46 µM]
O=C(CSc1nncs1)NCCCc1ccccc1	2.0%	u	3.4%	10µM*	0.2%[46 µM]
Cc1ccc(Nc2c(-c3ccccc3)nc3cnccn23)cc1	5.5%	-15.9%	-2.1%	u	u
COC(=O)C1=NOC2(C=C(Br)C(OC)=C(Br)C2=O)C1 (centres undefined)	0.2%[12.8 µM]	x	7.0%[17.4 µM]	x	x
O=C1CC(N2CCN(c3ccccc3O)CC2)C(=O)N1Cc1ccccc1 (centres undefined)	9.3%	-2.3%	-4.4%	3.14µM*	x
COc1cccc(-c2nc(NCc3ccccc3)c3ccccc3n2)c1	-5.1%	x	-4.5%	x	u
CNc1ncnc2c1ncn2[C@H]1C[C@H](O)[C@@H](CO)O1	2.5%	x	1.6%	x	x

Source: PubChem BioAssay (National Center for Advancing Translational Sciences (NCATS))
